Screen size: about 360,000 compounds; about 7,300 (2%) were called active. This is one part of a sample in which actives are shown more often than they occur. A number with no mark means an inactive call. Cut-off read from the data, not from the text of the source: active = inhibition above about 50%; inactive = the rest.
Assay: blockers of TWEAK-induced Fn14 reporter activity – luciferase reporter cells, uHTS, primary screen (AID 1159606)
Conditions: TWEAK-stimulated Fn14 reporter cells, luciferase luminescence, 8 h; at 10 µM; hits give high values

Row | SMILES | inhibition
1 | Cc1ccc(Oc2cc(NC(=O)CCCn3nc(C)c([N+](=O)[O-])c3C)cc([N+](=O)[O-])c2)cc1 | 29.9%
2 | CC1CC(C)CN(S(=O)(=O)c2ccc(C(=O)NN3CCOCC3)cc2)C1 (centres undefined) | 15.8%
3 | NS(=O)(=O)c1ccc(NC(=O)COC(=O)CCc2c[nH]c3ccccc23)cc1 | -2.39%
4 | COc1ccccc1C(=O)N(C1=NC(C)CS1)c1ccc(Cl)cc1 (centres undefined) | 10.7%
5 | O=C(CSc1nnnn1-c1ccc(O)cc1)c1ccc(F)cc1 | -10.2%
6 | CCOc1ccc(S(=O)(=O)N2CCN=C2Cc2ccccc2)cc1C | -1.14%
7 | O=C1CCC(=O)N1c1ccc(NCCc2ccccc2F)c([N+](=O)[O-])c1 | -12.8%
8 | Cc1ccc(C(=O)NCC(=O)OCc2nnc(-c3ccccc3)o2)cc1 | 9.26%
9 | Cc1ccc(OCCCC(=O)Nc2ccc3c(c2)OCCO3)cc1 | 63.9% (active)
10 | COc1ccc2c(c1)CC[C@@H]1[C@@H]2CC[C@]2(C)C(=O)CC[C@@H]12 | -3.91%
11 | Cc1cc(C)n2c(Nc3c(C)cccc3C)c(CCc3ccccc3)nc2n1 | -5.1%
12 | CC(C)=CCCC1(C)C=Cc2c(ccc3c2[nH]c2cc(O)c(C)cc23)O1 (centres undefined) | 67% (active)
13 | Cc1noc(C)c1S(=O)(=O)N1CCCC(C(=O)Nc2nccs2)C1 (centres undefined) | 4.3%
14 | Cc1ccccc1OCC(=O)NNC(=O)c1cc(S(=O)(=O)N(C)C)ccc1N1CCCC1 | -9.51%
15 | COc1cc(NC(=O)c2ccccc2NS(=O)(=O)c2ccc(Cl)s2)cc(OC)c1 | 72.6% (active)
16 | Cc1ccc(NC(=O)CC2S/C(=N/N=C3\CCCc4ccccc43)NC2=O)cc1 (centres undefined) | 11.1%
17 | O=S1(=O)CC(N2CCN(Cc3ccccc3F)CC2)CN1Cc1cn(Cc2ccccc2)nn1 (centres undefined) | 5.09%
18 | CCOC(=O)c1cccc(NC(=O)CN(c2ccc(C)cc2)S(=O)(=O)c2c(C)noc2C)c1 | 57.7% (active)
19 | CCCCNC(=O)OC1CC2CC1[C@H]1CCCCN1C2=O (some centres undefined) | 7.93%
20 | O=C(COC(=O)C1CCCO1)Nc1nc(-c2ccc(F)cc2)cs1 (centres undefined) | -21.9%
21 | CC(=O)Oc1ccc(Cn2c(C)c(C(=O)NCc3ccc(C#N)cc3)sc2=O)cc1 | -2.94%
22 | O=C(NCCOc1ccccc1)c1ccccc1F | 30.7%
23 | C=CCNc1nc(N)c(C(=C(C#N)C#N)c2ccccc2)s1 | 17.7%

Row | SMILES | inhibition
24 | COCCNC(=S)N1CCC(NC(=O)C23CC4CC(CC(C4)C2)C3)CC1 | 15.9%
25 | CC(=O)c1ccc(NC(=O)C(C)N(C)CC(=O)Nc2ccccc2Cl)cc1 (centres undefined) | -3.04%
26 | O=C1c2ccccc2C2=Nc3ccccc3SC(c3ccccc3F)C12 (centres undefined) | 59.2% (active)
27 | C[C@H](CO)N1C[C@H](C)[C@H](CN(C)C(=O)c2ccncc2)OCc2ccccc2-c2c(n(C)c3ccccc23)C1=O | 2.05%
28 | Cc1nc2nc(SCC(=O)c3ccccc3)[nH]c2cc1Br | -4.34%
29 | COCCNc1nc(Nc2ccccc2Cl)c2sc(-c3ccccc3)cc2n1 | -18.2%
30 | O=C(Nc1cccc(NC(=O)N2CCN(c3ccccc3)CC2)c1)N1CCN(c2ccccc2)CC1 | 86.3% (active)
31 | O=C(NNS(=O)(=O)c1ccccc1)c1cnn(-c2ccc(Cl)cc2)c1C(F)(F)F | 4.65%
32 | O=C(Nc1nc2ccccc2s1)c1ccc2c(c1)OCO2 | 83.7% (active)
33 | CC(C)(C)C1CCC(=O)N2CCC[C@]2(c2ccccc2)C1 (some centres undefined) | -2.82%
34 | CC(=O)Nc1cccc(-c2cc(NC(C)=O)c3ncc(-c4ccccc4)n3c2)c1 | 89.2% (active)
35 | COc1cccc(NC(=O)CC(c2ccc(OC(C)C)cc2)c2ccccc2OC)c1 (centres undefined) | -21.3%
36 | CCNC(=S)Nc1ccc2c(c1)c(=O)n(C)n2Cc1ccc(Cl)cc1 | 10.2%
37 | Cc1ccc(-c2nnn(CC(=O)N(Cc3ccco3)C(C(=O)NC(C)(C)C)c3ccncc3)n2)o1 (centres undefined) | -9.3%
38 | CCc1c(C)nc(SCC(=O)NC2CCCC2)[nH]c1=O | 15.7%
39 | CC1(C)Oc2ccc3ccc(=O)oc3c2/C(=C/NCCO)C1=O | 4.08%
40 | CCOC(=O)C1(CC2CCCCO2)CCN(Cc2nc(-c3cccs3)oc2C)CC1 (centres undefined) | -0.53%
41 | CCSc1nc(=S)n(CC)c(C)c1C(C)=O | -1.72%
42 | Clc1ccc(COn2c(-c3ccc(Cl)cc3Cl)nc3ncccc32)cc1 | 11.7%
43 | Cc1ccccc1-c1csc(C(O)c2cccc(Cl)c2)n1 (centres undefined) | -4.88%
44 | CC(=O)c1c(C)oc2ccc(NS(=O)(=O)c3ccc(C(=O)O)cc3)cc12 | 3.85%
45 | CC(=O)c1ccc(N2Cc3ccccc3C2)cc1 | 50.8% (active)
46 | C/C(=C\c1ccccc1)C1NC(=O)c2c(sc3c2CCCC3)N1 (centres undefined) | 77% (active)

Row | SMILES | inhibition
47 | CCOC(=O)c1c(C)[nH]c2c1-c1ccccc1C(=O)C2=O | 101% (active)
48 | O=C(CNC(=O)C(c1ccccc1)c1ccccc1)N/N=C\c1ccc2c(c1)OCO2 | -46.1%
49 | CC(=O)c1sc(N/N=C/c2ccc(C(C)C)cc2)nc1C | -16.6%
50 | CCC1NC(=O)c2cccnc2-n2c1nc1ccc(C)cc1c2=O (centres undefined) | -40.1%
51 | C=C1C(=O)OC2C1CCC(C)=CCCC1(C)OC21 (centres undefined) | 81.5% (active)
52 | Cc1cc(Br)cn2c(Cc3ccccc3C(F)(F)F)c(-c3ccc(Cl)cc3)nc12 | 26.9%
53 | O=C(O)Cc1csc(NC(=O)CSc2nnnn2-c2ccc(O)cc2)n1 | 58.4% (active)
54 | O=C(Nc1ccccc1)Nc1nnc(COc2ccccc2F)s1 | -8.31%
55 | N/C(=N\OC(=O)Nc1ccccc1)c1ccno1 | -22.1%
56 | CCCCCC(=O)Nc1ccc(-c2cn3cccnc3n2)cc1 | -20.2%
57 | CC(OC(=O)CNC(=O)c1ccc(Cl)c([N+](=O)[O-])c1)C(=O)NCc1ccco1 (centres undefined) | -16.1%
58 | COC(=O)C1=C(C(=O)OC)[C@@H]2N(C)c3ccccc3[C@@]23C[C@@H](C(=O)OC)N(C(C)=O)C3=N1 | -3.56%
59 | O=C(N/N=C/c1ccccn1)c1cccc(NC(=O)c2ccc(Cl)cc2)c1 | 9.71%
60 | COc1ccc(Cc2nnc(SCC(=O)N(c3ccccc3)C(C)C)n(N)c2=O)cc1 | 4.78%
61 | CCc1ccc(C(CNc2nc(C(F)(F)F)nc3ccccc23)N(C)C)cc1 (centres undefined) | 9.86%
62 | COc1ccc(NC(=O)/C(Cl)=C(/Cl)S(=O)Cc2ccc(C)cc2)cn1 (centres undefined) | 97.5% (active)
63 | O=C(OCC(=O)N1CCCCCC1)c1ccc(Br)c(S(=O)(=O)N2CCOCC2)c1 | -3.85%
64 | O=C(Nc1nccs1)C1CCN(S(=O)(=O)c2ccc(Cl)c(C(F)(F)F)c2)CC1 | 73.5% (active)
65 | O=C1CC[C@@H](C(=O)N2CSC[C@@H]2C(=O)Nc2ccc(C(F)(F)F)cc2)N1 | 22.5%
66 | Cc1noc(C)c1C(=O)NCC1COc2ccccc2O1 (centres undefined) | -8.54%
67 | OC(c1ccccc1)c1nc(-c2cnc3ccccc3c2)cs1 (centres undefined) | 12.8%
68 | Cc1ccc(-c2nc3ccc(Br)cn3c2Cc2ccccc2C(F)(F)F)cc1 | 5.76%
69 | CCCn1c(N)c(C(=O)CSc2nc3ccccc3c(=O)n2-c2ccc(OC)cc2)c(=O)[nH]c1=O | 2.25%

Row | SMILES | inhibition
70 | CCOc1ccc(/C(O)=C2\C(=O)C(=O)N(c3ccc(OC)cc3)C2c2ccccc2[N+](=O)[O-])cc1 (centres undefined) | 68.4% (active)
71 | CCCCCCN1CCN(C2CN(Cc3cn(Cc4ccc(F)cc4)nn3)S(=O)(=O)C2)CC1 (centres undefined) | 8.31%
72 | COc1ccccc1C(=O)c1ccccc1C(=O)c1ccccc1 | 9.79%
73 | Cc1ccc(NC(=O)N2CCC(c3nc4c(nnn4Cc4c(F)cccc4Cl)c(=O)[nH]3)CC2)cc1 | 19.1%
74 | Cc1cc(S(=O)(=O)N2CCOCC2)ccc1OCC(=O)Nc1cccc(C(F)(F)F)c1 | 21.1%
75 | CN(C(=O)COC(=O)Cn1cnc2c1c(=O)n(C)c(=O)n2C)C1(C#N)CCCCC1 | -7.55%
76 | Cc1ccc(CNC(=O)c2cccc3c2C(=O)c2ccc(N4CCC(C)CC4)cc2S3(=O)=O)cc1 | 21%
77 | C/C(=N/NC(=O)c1ccncc1)c1ccc2c(c1)OCO2 | 11.5%
78 | Cc1cccc2nc(CSc3nc4[nH]ncc4c(=O)n3-c3cccc(Cl)c3)cc(=O)n12 | 68.9% (active)
79 | Brc1ccccc1/C=N/Nc1nc2ccccc2o1 | -8.62%
80 | CC(C)(C)n1ncc2c(=O)n(Cc3c(Cl)cccc3Br)cnc21 | 3.93%
81 | O=C(OCC(=O)N1CCN(C(=O)c2ccco2)CC1)c1c(Cl)cccc1Cl | 3.09%
82 | Cc1cccnc1CCNC(=O)C1CCC(=O)N(Cc2cccc(F)c2)C1 (centres undefined) | -10.1%
83 | Cc1nn(Cc2ccc(Cl)c(Cl)c2)c(C)c1NC(=O)c1cc(C2CC2)on1 | -9.69%
84 | O=C(CN1C(=O)NC(Cc2c[nH]c3ccccc23)C1=O)Nc1ccccc1C(F)(F)F (centres undefined) | 29.8%
85 | CCN1CCN(C(=O)C2(NC(=O)Nc3cccc(F)c3)CCCCC2)CC1 | 6.11%
86 | COc1ccccc1Cc1c(-c2ccc(Cl)cc2)nc2c3ccccc3ccn12 | -9.82%
87 | O=c1c2ccccc2ncn1/N=C/c1ccccc1 | 62.7% (active)
88 | Cn1nnnc1SCC(=O)Nc1ccccc1C(=O)NC1CC1 | -4.44%
89 | CC(C)(C)n1ncc2c(=O)n(Cc3ccc(Cl)cc3)cnc21 | 68.2% (active)
